For 26 molecules, inhibition results are on record in PubChem BioAssay.

Experiment [1] can be described thus: StAR promoter reporter inhibitors, counter-screen for LRH-1 inverse agonist project, cell-based, luminescence, high throughput (AID 651611; in the data active = inhibition above about 28%). To be noted: StAR promoter luciferase reporter counterscreen, at 3.6 µM, hits give high values. A general note: A counterscreen serves to expose hits that act by an unwanted route or on another target.
Experiment [2] deals with Nuclear receptor subfamily 5 group A member 2 (Homo sapiens) (UniProt O00482). Put plainly: NR5A2 activity suppression in reporter cells – cell-based, luminescence, confirmation (AID 651613; in the data active = inhibition above about 42%;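 also: HEK293T cells co-transfected with LRH-1 and StAR promoter luciferase reporter; 0% = vehicle wells and 100% = parental cells lacking receptor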). The conditions noted are these: cell-based LRH-1 luciferase reporter, inverse agonism; at 3.6 µM; hits give high values.
The target of experiment [3] is Steroidogenic factor 1 (Homo sapiens) (UniProt Q13285). Put plainly: inverse agonism at SF1 nuclear receptor – cell-based, luminescence, high throughput, counter-screen for LRH-1 inverse agonist project (AID 651614; in the data active = inhibition above about 44%;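 also: cells cotransfected with StAR promoter reporter and SF1 expression vector; 0% = vehicle on cells with receptor and 100% = vehicle on cells lacking receptor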). To be noted: cell-based SF1 luciferase reporter, at 3.6 µM, hits give high values.
The nature of experiment [4]: compounds suppressing VP16-driven luciferase signal – cell-based, luminescence, high throughput, counter-screen for LRH-1 inverse agonist project (AID 651615). The conditions noted are these: Gal4-VP16 luciferase reporter cells, at 3.6 µM, hits give high values.

A number with no mark means an inactive call. The source made the active and inactive calls. Rule as the data show it, unless noted: active = inhibition above about 33%; inactive = the rest.

Chain of Steroidogenic factor 1 (Homo sapiens) (Q13285 whole entry, looked up, the tested form may be a part): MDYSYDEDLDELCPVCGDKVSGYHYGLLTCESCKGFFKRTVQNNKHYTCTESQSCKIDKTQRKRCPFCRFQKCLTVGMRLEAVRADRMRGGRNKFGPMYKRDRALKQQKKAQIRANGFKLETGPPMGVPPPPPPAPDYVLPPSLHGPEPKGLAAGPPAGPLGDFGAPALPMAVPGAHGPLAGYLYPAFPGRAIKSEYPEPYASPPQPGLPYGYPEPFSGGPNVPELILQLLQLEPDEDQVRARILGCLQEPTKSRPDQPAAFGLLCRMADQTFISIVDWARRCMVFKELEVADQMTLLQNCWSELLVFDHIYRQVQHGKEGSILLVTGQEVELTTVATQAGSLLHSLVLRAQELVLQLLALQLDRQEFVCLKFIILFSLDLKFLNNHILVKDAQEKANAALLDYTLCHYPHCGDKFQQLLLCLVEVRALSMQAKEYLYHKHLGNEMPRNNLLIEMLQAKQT
Chain of Nuclear receptor subfamily 5 group A member 2 (Homo sapiens) (O00482 whole entry, looked up): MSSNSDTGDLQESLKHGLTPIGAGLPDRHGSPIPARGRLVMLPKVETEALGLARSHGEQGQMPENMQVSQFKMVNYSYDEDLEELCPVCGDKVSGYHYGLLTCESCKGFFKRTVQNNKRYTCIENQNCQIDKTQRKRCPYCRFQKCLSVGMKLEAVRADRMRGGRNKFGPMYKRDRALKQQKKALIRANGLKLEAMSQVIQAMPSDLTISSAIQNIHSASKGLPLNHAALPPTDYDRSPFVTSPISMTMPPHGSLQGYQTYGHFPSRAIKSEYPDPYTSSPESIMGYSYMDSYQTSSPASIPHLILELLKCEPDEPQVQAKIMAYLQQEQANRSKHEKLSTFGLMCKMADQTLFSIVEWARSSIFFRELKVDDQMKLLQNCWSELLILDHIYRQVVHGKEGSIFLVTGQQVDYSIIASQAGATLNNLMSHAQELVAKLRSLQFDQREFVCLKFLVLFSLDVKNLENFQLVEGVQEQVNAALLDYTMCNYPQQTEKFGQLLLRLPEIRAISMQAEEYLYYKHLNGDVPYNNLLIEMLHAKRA

The inhibition is the drop in the measured response relative to a control, in per cent. `CCOc1ccc(CCNC(=O)COC(=O)/C=C/c2ccc(OC(F)F)c(OC)c2)cc1OCC`: the inhibition is 12.5% in experiment [1], 51.5% (active) in experiment [2], 47.1% (active) in experiment [3] and -3.71% in experiment [4].
On the same counts, the results for `COc1ccc(-c2cc(-c3ccc(O)cc3)nc(N)c2C#N)cc1` are 27.8% (active), 58.3% (active), 49% (active) and -19.5%.
For the molecule `O=C(Cn1ncc(Cl)c(Cl)c1=O)Nc1ccc2c(c1)OCO2`, the inhibition was -10.7% in experiment [1], 38.1% in experiment [2], 47.4% (active) in experiment [3] and -13.7% in experiment [4].
Taken in the same sequence, the figures for `CN1CC(=O)N(CC(=O)Nc2ccc(N3CCOCC3)cc2)C1=O` were 18.7%, 63.9% (active), 65.2% (active) and -10.9%.
Taken in the same sequence, the figures for `CC(=O)CSc1nc(N)c(C#N)c(-c2cccs2)c1C#N` were 31.5% (active), 57.7% (active), 62.7% (active) and 35% (active).
Taken in the same sequence, the figures for `COc1cccc(C2c3cc4c(cc3OC(NNC(N)=O)C2C)OCO4)c1O` (centres undefined) were 24.7%, 59% (active), 60.1% (active) and 26.5%.
With `C#CCN(C[C@@H]1[C@@H](OC(=O)NCc2ccc(OC)c(OC)c2)[C@@H](OC(=O)NCc2ccc(OC)c(OC)c2)CN(C(=O)OC(C)C)N1C(=O)OC(C)C)S(=O)(=O)c1ccc(C)cc1`, the inhibition in experiment [1] was 1.68%; in experiment [2], 35.2%; in experiment [3], 30.1%; in experiment [4], 10.3%.
On the same counts, the results for `C/C(=N\NC(N)=S)c1ccc(Cl)s1` are 16.8%, 55.8% (active), 35.5% and 21.2%.
On the same counts, the results for `C/C(=N\NC(N)=S)C1(C)CCCCC1` are 20.6%, 57.1% (active), 53.3% (active) and 29.4%.
Taken in the same sequence, the figures for `CC(=O)ON=C1C=CC(=C(C#N)c2ccccc2)C=C1` were 50.8% (active), 79% (active), 79.4% (active) and 20.2%.
As for `CC(NC(=O)CCl)c1ccccc1Br` (centres undefined), the inhibition in experiment [1] is 23.9%; in experiment [2], 60.2% (active); in experiment [3], 57.4% (active); in experiment [4] it was -27.4%.
On the same counts, the results for `COc1cc(NC(=O)c2ccc([N+](=O)[O-])o2)ccc1NC(=O)c1cccs1` are 30.9% (active), 61.1% (active), 61.9% (active) and -9.17%.
Taken in the same sequence, the figures for `COc1cc(C(=O)NC2CCN(C)CC2)ccc1Nc1ncc2c(n1)N(CCc1ccccc1)CCC(=O)N2C` were 63.2% (active), 54.8% (active), 47.4% (active) and -166%.
On the same counts, the results for `COc1ccc(Nc2nc(Nc3ccc(OC)cc3)nc(SC3=NCCS3)n2)cc1` are 19.6%, 53.3% (active), 53.4% (active) and 4.27%.
Regarding `COC(=O)CNC(=O)c1nn(-c2cccc(OC)c2)c(=O)c2ccccc12`, the inhibition in experiment [1] was 25%; in experiment [2], 35.9%; in experiment [3] it was 37.3%; in experiment [4], -0.96%.
Consider `Cc1nc2ccccc2n1/N=C/c1ccc([N+](=O)[O-])s1`, for which the inhibition was 20.9% in experiment [1], 68.2% (active) in experiment [2], 71.4% (active) in experiment [3] and 29.6% in experiment [4].
Taken in the same sequence, the figures for `CC(=O)Nc1sc2c(c1-c1nc3ccccc3s1)CN(C(C)C)CC2` were 36.6% (active), 66.4% (active), 61.1% (active) and 80.7% (active).
Taken in the same sequence, the figures for `COc1ccc(-n2c(SCC(=O)NCc3ccco3)nc3sc4c(c3c2=O)CCN(C)C4)cc1` were -6.62%, -2.89%, 11% and -5.24%.
In the case of `O=[N+]([O-])c1cnccc1Nc1ccccc1`, the inhibition in experiment [1] is 7.45%; in experiment [2], 62% (active); in experiment [3] it was 58.9% (active); in experiment [4], 1.98%.
`O=C(CC1C(=O)NCCN1C(=S)Nc1ccccc1)Nc1ccc2c(c1)OCCO2` (centres undefined): the inhibition in experiment [1] is 10.3%; in experiment [2] it was 53.8% (active); in experiment [3], 63.2% (active); in experiment [4], -25.2%.
Taken in the same sequence, the figures for `Cc1ccc(NC(=O)CSc2nc3ncc(Br)cc3[nH]2)cc1C` were 10.7%, 54.5% (active), 54.1% (active) and 1.21%.
In the case of `Cc1ccccc1Oc1nc2c(C)cccn2c(=O)c1/C=C(\C#N)C(=O)NC1CCS(=O)(=O)C1` (centres undefined), the inhibition is 8.01% in experiment [1], 52.6% (active) in experiment [2], 51.3% (active) in experiment [3] and 18.6% in experiment [4].
`O=C(Nc1cccc2ncccc12)c1ccc([N+](=O)[O-])o1`: the inhibition in experiment [1] was 16.2%; in experiment [2], 69.9% (active); in experiment [3] it was 64.4% (active); in experiment [4], -17.5%.
On the same counts, the results for `Cc1ccccc1OCC(=O)N/N=C/c1ccc([N+](=O)[O-])o1` are 18.6%, 57.5% (active), 60% (active) and 9.63%.
On the same counts, the results for `O=C(c1ccc(Cl)cc1)N1CCCCC(Cl)C1=O` (centres undefined) are 20.5%, 56.1% (active), 57.2% (active) and 1.69%.
On the same counts, the results for `CCN(CC)c1ccc(C2=NNC(=O)CC2C)cc1[N+](=O)[O-]` (centres undefined) are -14.3%, 17%, 21.7% and -1.3%.
